Compound activity from PubChem BioAssay.
KLF5 inhibitor = kruppel-like factor 5 inhibition. DLD-1 KLF5 promoter-luciferase reporter, luminescence. inhibition, % at 5 µM. 290,000 tested, 0.23% active;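 active = inhibition above a per-plate limit of that plate's mean compound inhibition plus 3 SD, cut at about 60% in these data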;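 note: higher means less KLF5 promoter-driven luciferase light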
Ba/F3 V617F tox = lowers viability of Ba/F3 cells expressing EpoR and JAK2V617F; ATP luminescence; inhibition, % at 5.6 µM; 220,000 tested, 1.1% active;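 active = inhibition above the campaign mean plus 3 SD over all tested compounds, cut at about 24% in these data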;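 note: cytokine-independent growth of Ba/F3 cells driven by EpoR plus mutant JAK2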
IEC-6 tox = kills IEC-6 intestinal cells in KLF5 counter-screen. IEC-6 cytotoxicity, luminescence viability. inhibition, % at 5 µM. 290,000 tested, 0.78% active
aSyn 5UTR inh = MLPCN primary screen, SNCA 5' untranslated region | alpha-synuclein 5'UTR reporter, inhibitor activity | inhibition, % (tested at 7.5 µM) | AID 1813 | 300,000 tested, 0.82% active; in the data active = inhibition above about 60%;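 note: H4 neuroglioblastoma cells stably carrying SNCA 5'UTR luciferase fusion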
BaF3 tox = counter-screen for JAK2V617F inhibitors: parental Ba/F3 viability inhibitors; CellTiter-Glo ATP luminescence; inhibition, % at 5.6 µM; 220,000 tested, 1.1% active; AID 1486;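 active = inhibition above a per-campaign cutoff, the mean inhibition of all tested compounds plus 3 SD, cut at about 27% in these data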
APP transl inh = APP translation inhibition; SH-SY5Y APP 5'UTR-luciferase reporter, luminescence; AID 1285; 190,000 tested, 0.82% active; inhibition, % at 2 µM;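 active = inhibition above a set limit, derived from the sample mean plus 3 SD, cut at about 45% in these data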
IEC-6 cytotox cf = IEC-6 cytotoxicity, confirmation assay. shares compounds with IEC-6 tox. IEC-6 rat intestinal epithelial viability, luminescence. inhibition, % at 5 µM. 1,900 tested, 63% active
Of the large screens only hits and unclear results are named; the others gave an inactive call (follow-up assays come after a bar, where shown). Compounds with a hit are over-represented: about 2.1% of the library has one in this group of screens. Cut-off read from the data, not from the text of the source, unless noted: active = inhibition above about 22%; inactive = the rest.

C/C(=N\NC(=O)Cc1ccc(Cl)cc1)c1ccccc1O	IEC-6 tox 28 (no result: Ba/F3 V617F tox, BaF3 tox, APP transl inh) | IEC-6 cytotox cf 29
COC(=O)Cn1cc(C(=O)OC)c2ccccc21	none
Nc1nn(-c2ccccc2)c(N)c1N=Nc1ccccc1	Ba/F3 V617F tox 64, IEC-6 tox 34, BaF3 tox 64 | IEC-6 cytotox cf 40
CCOC(=O)c1cnn(-c2ccccc2)c1NC(=O)CSc1nnc(-c2cccs2)n1CC	IEC-6 tox 24 | IEC-6 cytotox cf inactive
COc1cc(OC)c(C2=NOC(C(=O)NCc3cccs3)C2)cc1Cl (centres undefined)	IEC-6 tox 42 | IEC-6 cytotox cf 41
COc1ccc(C2=NOC(C(=O)NCc3cccs3)C2)cc1OC (centres undefined)	Ba/F3 V617F tox 87, IEC-6 tox 52, BaF3 tox 76 (no result: APP transl inh) | IEC-6 cytotox cf 51
COc1ccc(-c2cc(C(=O)N/N=C(\C)c3cccnc3)c3cc(C)ccc3n2)cc1OC	IEC-6 tox 34 (no result: Ba/F3 V617F tox, BaF3 tox, APP transl inh) | IEC-6 cytotox cf inactive
Nc1cccc(-c2nc3ccc(C(=O)c4ccccc4)cc3[nH]2)c1	IEC-6 tox 72 (no result: Ba/F3 V617F tox, BaF3 tox, APP transl inh) | IEC-6 cytotox cf 60
COc1cc(OC)cc(C(=O)N/N=C(\C)CC(=O)Nc2ccccn2)c1	IEC-6 tox 74 (no result: Ba/F3 V617F tox, BaF3 tox, APP transl inh) | IEC-6 cytotox cf inactive
CC(=O)n1cc(CO)c2ccccc21	none (no result: Ba/F3 V617F tox, BaF3 tox, APP transl inh)
C=CCn1c(N)cc(=O)nc1SCC(=O)Nc1ccc(C(=O)OCC)cc1	none (no result: Ba/F3 V617F tox, BaF3 tox, APP transl inh)
C=CCn1c(C)cc(C(=O)COC(=O)/C=C/c2cccc(OC)c2)c1C	none
CCOc1ccc2nc(CN3CCN(Cc4ccsc4)C(CCO)C3)ccc2c1 (centres undefined)	none
O=S(=O)(Nc1ccccc1)c1ccc(-c2cnc(C3CC3)o2)cc1	IEC-6 tox 41.5 (no result: Ba/F3 V617F tox, BaF3 tox, APP transl inh) | IEC-6 cytotox cf 32.6
COc1cc2nc(=S)n3[nH]c(CCn4nc(C)cc4C)nc3c2cc1OC	IEC-6 tox 53 | IEC-6 cytotox cf inactive
CCC(CC)C(=O)c1c[nH]c(C(=O)NN)c1	IEC-6 tox 30, APP transl inh 88 | IEC-6 cytotox cf inactive
C/C(=N\NC(=O)c1cc(-c2ccc(C)s2)[nH]n1)c1ccncc1	none (no result: Ba/F3 V617F tox, BaF3 tox, APP transl inh)
CN1CCc2c(sc(NC(=O)c3ccc4ccccc4c3)c2C(N)=O)C1	IEC-6 tox 50 (no result: Ba/F3 V617F tox, BaF3 tox, APP transl inh) | IEC-6 cytotox cf 26
Cc1c(CN2CCN(CC(C)C)C(CCO)C2)[nH]c2ccc(Cl)cc12 (centres undefined)	none (no result: Ba/F3 V617F tox, BaF3 tox, APP transl inh)
CCCCNC(=O)c1nn2c(C(F)(F)F)cc(-c3ccc(OC)cc3)nc2c1Br	none (no result: Ba/F3 V617F tox, BaF3 tox, APP transl inh)
CCCCN(C(=O)CCSc1ccc(F)cc1)c1c(N)n(Cc2ccccc2)c(=O)[nH]c1=O	none (no result: KLF5 inhibitor, Ba/F3 V617F tox, IEC-6 tox, BaF3 tox, APP transl inh)
CN1CCc2c(sc(NC(=O)c3ccc([N+](=O)[O-])o3)c2C(N)=O)C1	IEC-6 tox 101, aSyn 5UTR inh 86 (no result: Ba/F3 V617F tox, BaF3 tox, APP transl inh) | IEC-6 cytotox cf 88
Cc1ccc(C)c(NS(=O)(=O)c2ccc(-c3cnc(C4CC4)o3)cc2)c1	IEC-6 tox 92.7, aSyn 5UTR inh 93.2 (no result: Ba/F3 V617F tox, BaF3 tox, APP transl inh) | IEC-6 cytotox cf 62.2
COC(=O)CSC1=C(C#N)C(c2sccc2C)CC(=O)N1 (centres undefined)	none
O=C(N/N=C/c1ccc(O)cc1)Nc1cccc2nsnc12	IEC-6 tox 81 | IEC-6 cytotox cf 91
O=C(NCCc1ccccc1Cl)C1CC(=O)N(C2CCCCC2)C1 (centres undefined)	none (no result: Ba/F3 V617F tox, BaF3 tox, APP transl inh)
CCc1ccccc1N1CC(C(=O)Nc2nccs2)CC1=O (centres undefined)	none (no result: Ba/F3 V617F tox, BaF3 tox, APP transl inh)
O=C(Nc1ccc(Oc2ccccc2)nc1)C1CCCCN1Cc1ccco1 (centres undefined)	IEC-6 tox 60 (no result: Ba/F3 V617F tox, BaF3 tox, APP transl inh) | IEC-6 cytotox cf 39
Brc1ccc(-c2cnc3n2CCCC3)cc1	none
COc1ccc(/C=C2\CN(Cc3ccccc3)C/C(=C\c3ccc(OC)c(O)c3)C2=O)cc1O	IEC-6 tox 33, aSyn 5UTR inh 107 (no result: Ba/F3 V617F tox, BaF3 tox, APP transl inh) | IEC-6 cytotox cf inactive
